Screens deposited in PubChem BioAssay by The Scripps Research Institute Molecular Screening Center.
DAX1 inh-1 – DAX1 (NR0B1) inhibitors on StAR promoter, primary screen, cell-based, luminescence, SF-1 (NR5A1), full-length DAX-1; AID 652010, 2013; inhibition, % at 6.8 µM; 370,000 compounds, 1.1% hits; HEK293T StAR-luciferase reporter, SF-1/DAX-1 repression relief;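 active = inhibition above the mean over all tested compounds plus 3 SD, cut at about 3.6% in these data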;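 note: 0% = DAX-1 cells with DMSO and 100% = cells lacking DAX-1 with DMSO; higher inhibition means more luminescence from relief of DAX-1 repression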
ssDAF-12 act – S. stercoralis DAF-12 nuclear receptor activators, primary screen, cell-based, luminescence, HEK293, GRIP1 co-expression, lit1-tk-luc; activation, % at 6.8 µM; 370,000 compounds, 1% hits; HEK293 ssDAF-12/GRIP1 lit1-tk-luc reporter; % of 3 µM dafachronic acid response;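 active = activation above the mean over all tested compounds plus 3 SD, cut at about 0.9% in these data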;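 note: 0% = DMSO-only wells and 100% = 3 µM delta7-dafachronic acid wells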
hgDAF12 agonist – H. glycines DAF-12 receptor agonists, primary screen, cell-based, luminescence, HEK293, GAL4 fusion, UAS-luciferase. AID 687014, 2013. 370,000 compounds, 1.8% hits. activation, % at 6.8 µM. HEK293 GAL4-hgDAF12 UAS-luciferase reporter, agonist luminescence; normalized to butyrate control. Nuclear hormone receptor DAF-12 (Heterodera glycines), GAL4 fusion;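 active = activation above a cutoff set at the mean of all screened compounds plus 3 SD, cut at about 10% in these data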;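 note: 0% = DMSO wells and 100% = sodium butyrate wells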
hcDAF12 agonist – H. contortus DAF-12 nuclear receptor activators, primary screen, cell-based, luminescence, HEK293, lit1-tk-luc reporter | HEK293 hcDAF-12 lit1-tk-luc reporter; 0% DMSO, 100% Δ7-dafachronic acid | activation, % at 6.8 µM | 370,000 compounds, 1.4% hits;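 active = activation above the mean of all tested compounds plus 3 SD, cut at about 5.5% in these data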;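 note: 100% = response to 3 µM Δ7-dafachronic acid high control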
DAX1 inh-2 – DAX1 (NR0B1) inhibitors, primary screen, cell-based, HEK293, Gal4-DAX1, luciferase luminescence; Nuclear receptor subfamily 0 group B member 1 (Homo sapiens), P51843; HEK293 Gal4-DAX1 luciferase reporter; inhibition, % at 6.75 µM; 340,000 compounds, 0.99% hits;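 active = inhibition above the mean over all tested compounds plus 3 SD, cut at about 4.2% in these data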;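 note: 0% = DAX1-transfected cells with DMSO and 100% = empty-vector control cells with DMSO; inhibition shows as a rise in luminescence from relieved DAX1 repression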
Target sequence (P51843 207-470 limits assumed): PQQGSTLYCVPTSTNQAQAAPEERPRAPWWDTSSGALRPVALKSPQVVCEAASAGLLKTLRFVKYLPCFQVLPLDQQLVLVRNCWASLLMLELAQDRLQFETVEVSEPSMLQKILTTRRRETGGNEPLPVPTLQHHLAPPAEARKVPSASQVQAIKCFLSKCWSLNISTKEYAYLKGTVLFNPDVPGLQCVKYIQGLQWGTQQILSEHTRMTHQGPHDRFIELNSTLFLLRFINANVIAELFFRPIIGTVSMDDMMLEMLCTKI
LXR ag – LXR agonists, Gal4 luciferase reporter, confirmation, counter-screen for hcDAF-12 agonist project, cell-based, luminescence, HEK293, H. contortus campaign. shares compounds with hcDAF12 agonist. HEK293 Gal4-LXR tk-luc reporter, 24 h; normalized: DMSO 0%, positive control 100%. activation, % at 6.8 µM. 3,400 tested, under 10 active. AID 743027, 2013;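 active = mean percent activation of the reporter above a cutoff set as the average over tested compounds plus their standard deviation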
hcDAF12 conf – H. contortus DAF-12 receptor agonists, confirmation, cell-based, luminescence, HEK293, lit1-tk-luc, triplicate. shares compounds with hcDAF12 agonist. HEK293 hcDAF-12 lit1-tk-luc reporter; % of Δ7-dafachronic acid response. activation, % at 6.8 µM. 3,400 compounds, 61% hits;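 active = mean activation across triplicate tests above the threshold derived from the earlier primary screen, cut at about 5.5% in these data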;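 note: 0% = DMSO only wells and 100% = 3 µM Δ7-dafachronic acid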
Starred values were filed as active, the others as inactive. A selection: hits, their analogues and other compounds. The true share with any hit is near 4.1%.

What do the screens show for `CS(=O)(=O)Nc1ccc(C2=NN(S(C)(=O)=O)C(c3ccc4nccnc4c3)C2)cc1` (stereo not given)?
DAX1 inh-1: -0.2; ssDAF-12 act: -0.5; hgDAF12 agonist: 2.0; hcDAF12 agonist: -0.9; DAX1 inh-2: 0.0

How did CC(C)Cc1ccc(C(=O)NCCOc2ccccc2)o1 do in these assays?
DAX1 inh-1: 2.9; ssDAF-12 act: 0.1; hgDAF12 agonist: 8.9; hcDAF12 agonist: 9.9*; DAX1 inh-2: -0.3; LXR ag: 1.5; hcDAF12 conf: 7.4*

Results for COC(=O)[C@]12C[C@H](CC(=O)NCCCCc3ccccc3)C(=O)N(CCc3ccc(OC)c(OC)c3)C1=C[C@H](C(C)(C)C)O[C@@H]2C ?
DAX1 inh-1: -1.4; ssDAF-12 act: -1.1; hgDAF12 agonist: -4.8; hcDAF12 agonist: -1.5

Results for Cc1csc(-c2coc3cc(O)cc(C)c3c2=O)n1 ?
DAX1 inh-1: 0.8; ssDAF-12 act: 1.6*; hgDAF12 agonist: 9.5; hcDAF12 agonist: 12.7*; DAX1 inh-2: 2.7; LXR ag: 0.7; hcDAF12 conf: 10.7*

How did CCOc1ccc(OCc2ccc(C(=O)O)o2)cc1 do in these assays?
DAX1 inh-1: 0.9; ssDAF-12 act: 0.2; hgDAF12 agonist: 9.8; hcDAF12 agonist: 2.6; DAX1 inh-2: -3.9

What do the screens show for `Cc1c(-c2nc(-c3ccc(C(F)(F)F)cc3)no2)n(C)oc1=O`?
DAX1 inh-1: 1.5; ssDAF-12 act: -0.3; hgDAF12 agonist: 9.4; hcDAF12 agonist: 9.5*; LXR ag: 1.1; hcDAF12 conf: 7.9*

Results for CCOc1ccc(N=Cc2ccc3ccccc3c2)cc1 ?
DAX1 inh-1: 0.5; ssDAF-12 act: -1.2; hgDAF12 agonist: -1.8; hcDAF12 agonist: 2.8; DAX1 inh-2: 0.4

How did Cc1nn(C)c(C(=O)NC(=S)Nc2ccccc2O)c1Cl do in these assays?
DAX1 inh-1: 0.5; ssDAF-12 act: 1.4*; hgDAF12 agonist: 1.0; hcDAF12 agonist: 6.7*; DAX1 inh-2: 0.8; LXR ag: -0.1; hcDAF12 conf: 6.4*

Results for COc1ccc(CNC(=O)C(=O)c2cn(CC(=O)N3CCCC3)c3ccccc23)cc1 ?
DAX1 inh-1: 0.5; ssDAF-12 act: 0.4; hgDAF12 agonist: 0.7; hcDAF12 agonist: 7.2*; DAX1 inh-2: 0.1; LXR ag: 0.0; hcDAF12 conf: 3.4

What do the screens show for `CCCOc1nccc2c1n(C)c(=O)n2C`?
DAX1 inh-1: -0.8; ssDAF-12 act: -0.9; hgDAF12 agonist: 1.6; hcDAF12 agonist: -2.1

Results for COC1=C[C@H](C(=O)NCc2ccccn2)[C@H](C)[C@@H](c2ccccc2)CC1=O ?
DAX1 inh-1: -1.1; ssDAF-12 act: -0.9; hgDAF12 agonist: 0.6; hcDAF12 agonist: 1.2

How did COc1cccc(-c2cccc(NC(=O)C3CCN(CC4CCOC4)CC3)c2)c1 (stereo not given) do in these assays?
DAX1 inh-1: 1.2; ssDAF-12 act: -0.2; hgDAF12 agonist: 5.1; hcDAF12 agonist: 2.6; DAX1 inh-2: 0.4

What do the screens show for `CN1CCCCC(NC(=O)c2cccs2)C1=O` (stereo not given)?
DAX1 inh-1: 0.2; ssDAF-12 act: -1.0; hgDAF12 agonist: -0.9; hcDAF12 agonist: -1.6
